Drawing on PubChem BioAssay AID463165 (Johns Hopkins Ion Channel Center, 2010), this text covers B-score for 31 compounds.

Among all 310,000 compounds or so, about 1,400 (0.45%) were called active. The sample holds actives, similar compounds and a random draw of the others, so the mix is not that of the screen.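 The calls were made as follows: active = B-score, a plate-corrected calcium signal, over three deviations above library mean, with baseline fluorescence within five deviations of library mean; inactive = the rest.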

For this test, the target named is Regulator of G-protein signaling 4 (Homo sapiens) (UniProt P49798). Kind of test: RGS4 inhibitors, primary screen, cell-based, HEK293 M3R inducible RGS4, calcium flux (AID 463165).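 Also: RGS4 expression induced by doxycycline in cells with stable M3 receptor.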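 As to B-score: B-score is computed from the integrated fluorescence ratio over baseline after carbachol; higher B-score means a larger calcium signal and so more RGS4 inhibition.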 The following applies: Fluo-4 calcium flux, at 10 µM, triggered by carbachol at its EC20; stronger effect = higher value. A general note: Calcium assays in cells follow changes in intracellular calcium, usually with a dye or a luminescent sensor.
Regulator of G-protein signaling 4 (Homo sapiens), sequence (P49798 whole entry, looked up): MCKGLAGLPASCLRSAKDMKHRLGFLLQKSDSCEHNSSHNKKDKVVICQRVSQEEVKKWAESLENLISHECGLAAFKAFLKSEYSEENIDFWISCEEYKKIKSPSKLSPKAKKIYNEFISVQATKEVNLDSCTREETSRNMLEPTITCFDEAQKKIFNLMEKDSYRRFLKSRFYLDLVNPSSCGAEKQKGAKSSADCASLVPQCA
For the compound `CCCCCCCNC(=O)C1(CC2CC(c3cccc(Br)c3)=NO2)CCN(C(=O)c2cc(OCC)c(OCC)c(OCC)c2)CC1` (stereo unspecified), the B-score result is “inactive”. In the case of `O=C1NC(c2cccc(Cl)c2)Nc2ccccc21` (stereo unspecified) it was “inactive”; in that of `COc1cc2c(cc1O)C(SC)=NC(C)(C)C2`, 15.1 (active). In the case of `O=C(CN1C(=O)NC2(CCCCCC2)C1=O)NCc1cccs1` it was “inactive”. In the case of `CCOc1ccc(S(=O)(=O)Nc2nc3cc(OC)ccc3s2)cc1` it was “inactive”; in that of `C=CCSc1nc2c(c(=O)[nH]1)C(C(C)C)C(C#N)=C(N)O2` (stereo unspecified), 7.64 (active). For the compound `O=C(Nc1ccccc1)C1CCN(C(=O)c2ccc(Br)cc2)CC1`, the B-score entry was “inactive”. In the case of `Cc1cc(NC(=O)CSc2nc(C(C)C)nc3sc4c(c23)CCC(C)C4)no1` (stereo unspecified) it was “inactive”; in that of `CCCCN1C(=O)CC(N2CCOCC2)C1=O` (stereo unspecified), “inactive”. Take `O=C(CN1CCCCCC1)Nc1ccc(Cl)cc1F`: the B-score result is “inactive”. Under `O=C(NCc1ccc(F)cc1)C1CCC(CNc2c(N3CCOCC3)c(=O)c2=O)CC1` (stereo unspecified) stands “inactive”; under `Cc1ccc(S(=O)(=O)N(CC(=O)NN=C2CCN(C)CC2)c2ccc(F)cc2)cc1`, “inactive”; under `C[C@H](NC(=O)c1nc[nH]c1C(=O)NCC(=O)OC(C)(C)C)c1ccccc1`, 5.48 (active). In the case of `Oc1ccc(Br)cc1/C=N/Nc1ccccn1` it was “inactive”; in that of `CN1C(=O)/C(=C\c2ccc(-c3ccccc3)o2)SC1=S`, “inactive”; in that of `CC(=O)NCCC(=O)Nc1nc(-c2ccc3c(c2)OCCO3)cs1`, “inactive”. In the case of `Cc1ccc(CN2CCN(Cc3cccc(C)n3)CC2CCO)cc1` (stereo unspecified) it was “inactive”; in that of `COc1ccc(C(=O)CSc2nc(C)cc(C)n2)cc1[N+](=O)[O-]`, “inactive”.

For the compound `CC(Oc1ccccc1)C(=O)Nc1c2c(nn1-c1ccccc1)CS(=O)C2` (stereo unspecified), the B-score entry was “inactive”. Regarding `O=[N+]([O-])/C=C/c1ccc2c(ccn2Cc2ccccc2)c1`, the B-score is 44.8 (active). Consider `c1ccc(CN=C2Nc3ccccc3CS2)nc1`, for which the B-score entry is “inactive”. In the case of `C#CCOc1ccccc1/C=C1/C(=O)ON=C1C` it was “inactive”.

In the case of `Cc1nc(-c2ccc(Cl)cc2)sc1C(=O)CBr`, the B-score entry was “inactive”. In the case of `COc1ccc(-c2csc(Nc3ccc(O)cc3)n2)cc1` it was 8.75 (active); in that of `COc1ccc(-c2csc(NC(=O)COC(=O)c3ccc(Br)o3)n2)cc1`, “inactive”. In the case of `CC(C)=N/N=C1/NC(=O)C(Cc2ccccc2)S1` (stereo unspecified) it was “inactive”; in that of `Cc1cc(-c2n[nH]c(=S)n2/N=C/C(Br)=C/c2ccccc2)n[nH]1`, 7.31 (active). In the case of `O=C(O)c1cccc(S(=O)(=O)Nc2ccc(O)cc2Sc2nc3ccccc3s2)c1` it was “inactive”.

Take `CCC(C)c1ccc(O)c(/C=N/O)c1` (stereo unspecified): the B-score entry was “inactive”. Regarding `Nc1nc(NCC2CCCO2)nc(Nc2ccccc2F)c1[N+](=O)[O-]` (stereo unspecified), the B-score result was “inactive”.

For `Nc1cccc(-c2cc(-c3ccccc3)nc(-c3cccc(N)c3)n2)c1`, the B-score was 5.75 (active).
